ELG1 repair inh = qHTS screen for small molecules that inhibit ELG1-dependent DNA repair in human embryonic kidney (HEK293T) cells expressing luciferase-tagged ELG1; HEK293T ELG1-luciferase reporter, luminescence, 16 h; DNA damage induced by 5-fluorouridine; Potency, µM (titrated, usually from 46.1 µM), inactives show at the highest dose activity change, negative = inhibition, most hits filed as inhibitors; 2.3% of 330,000 active; further: on the % scale 0 is the no-effect control and ±100 the full control effect; nearly all actives have a fitted effect of over 55% in size
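Cells (2,000 per well) received 5-fluorouridine plus test compound or DMSO and were incubated 16 hr at 37 °C, 5% CO2. Luciferase activity was read by luminescence 30 min after ONE-Glo addition; signal suppression marked inhibition of damage-induced ELG1 function.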
MCF10A rereplic = A quantitative high throughput screen for small molecules that induce DNA re-replication in MCF 10a normal breast cells; MCF 10A DNA re-replication, Hoechst nuclear intensity, 48 h; Potency, µM (titrated, usually from 46.1 µM), without a hit: at the top dose activity, positive = re-replication, actives largely listed as activators; 2.9% of 350,000 active; AID 624296, 2012; further: % of control where 0% means no effect; nearly all actives have a fitted effect of over 50% in size
KB-3-1 cytotox = qHTS assay for MDR1-selective chemotherapeutics: Primary screen using the parental adenocarcinoma cell KB-3-1; KB-3-1 viability, CellTiter-Glo ATP luminescence, 72 h; Potency, µM (doses to about 46.1 µM), actives largely listed as cytotoxic; 1.4% of 400,000 active; AID 1347075, 2019; further: on the % scale 0 is the no-effect control and ±100 the full control effect; nearly all actives have a fitted effect of over 60% in size
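KB-3-1 cells, DMEM (no phenol red) + 10% FBS; compound by pin transfer, 72 h, 37 °C. Readout: CellTiter-Glo luminescence after 10 min. Data normalized, curve-fitted.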
KB-V1 MDR tox = qHTS assay for MDR1-selective chemotherapeutics: Primary screen using the drug-selected MDR subline cells KB-V1 | KB-V1 MDR cells viability, CellTiter-Glo, 72 h | Potency, µM (doses to about 46.1 µM), actives largely listed as cytotoxic | 3.4% of 400,000 active | AID 1347076, 2019; further: on the % scale 0 is the no-effect control and ±100 the full control effect; nearly all actives have a fitted effect of over 60% in size
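Cytotoxicity via CellTiter-Glo luminescence after 72 h compound exposure at 37 degrees C. Cells: drug-selected KB-V1 line, DMEM phenol-red free plus 10% FBS. Compounds tested at multiple concentrations; normalized data fitted to concentration-effect curves.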
SW480 rereplic = A quantitative high throughput screen for small molecules that induce DNA re-replication in SW480 colon adenocarcinoma cells. 1.8% of 340,000 active. AID 624297, 2012. Potency, µM (highest dose often 46.1 µM), inactives show at the highest dose re-replication activation, usual class: activators. SW480 DNA re-replication, Hoechst DNA content imaging, 48 h; further: % of control where 0% means no effect; nearly all actives have a fitted effect of over 55% in size
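Treated cells incubate 48 hr (37 C, 5% CO2), are stained 40 min with Hoechst, and nuclear fluorescence is enumerated; a rise in nuclei with high DNA signal marks re-replication.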
* hit, by the source's call; [ ] = dose if it differs, or a comment. A selection: hits, their analogues and other compounds. The true share with any hit is near 8.1%. The call rests on the fitted dose curve; in most records, active means well fitted curve in the direction sought with a large enough effect; inconclusive means small, poorly fitted or top-dose-only effect, or another doubt; inactive means no such curve, though single readings can be large; an effect the other way counts as inactive or inconclusive. Potency means the concentration at half of the fitted maximal effect.

`CCc1ccccc1N1C(=O)N(CC(=O)c2ccc(Cl)cc2)c2ccccc2S1(=O)=O` gave KB-3-1 cytotox inactive and KB-V1 MDR tox inactive.
For CCc1ccc(CCC(=O)Nc2sc3c(c2C#N)CCCC3)o1 the results were ELG1 repair inh inconclusive, MCF10A rereplic 4.6µM*, KB-3-1 cytotox inconclusive, KB-V1 MDR tox inconclusive and SW480 rereplic 3.3µM*.
`C=C(CCC(=O)c1ccccc1)C(=O)c1ccccc1` gave ELG1 repair inh -30%, MCF10A rereplic 9.2µM*, KB-3-1 cytotox inconclusive, KB-V1 MDR tox inconclusive and SW480 rereplic inconclusive.
Cc1[nH]c2ccccc2c1-c1csc(N)n1 was read as ELG1 repair inh -13%, MCF10A rereplic -13%, KB-3-1 cytotox inactive, KB-V1 MDR tox inactive and SW480 rereplic -3%.
Screening O=C(Nc1nc(-c2ccccc2)cs1)C1CCCN(S(=O)(=O)c2cccc([N+](=O)[O-])c2)C1 (stereo not given) returned ELG1 repair inh 16µM*, MCF10A rereplic 8%, KB-3-1 cytotox inactive, KB-V1 MDR tox inactive and SW480 rereplic -1%.
For Cc1c(C(=O)Nc2ccc3c(c2)OCO3)sc2ncn(CC(=O)N3CC(C)CC(C)C3)c(=O)c12 (stereo not given) the results were ELG1 repair inh 21µM*, MCF10A rereplic 8%, KB-3-1 cytotox inactive, KB-V1 MDR tox inactive and SW480 rereplic 11%.
`COc1ccc(NC(=O)c2c(N)no[n+]2[O-])c(OC)c1` gave ELG1 repair inh inconclusive, MCF10A rereplic -1%, KB-3-1 cytotox inactive, KB-V1 MDR tox inactive and SW480 rereplic -5%.
`COc1ccc(-c2cc(C(=O)OCc3ccccn3)c3ccccc3n2)cc1` gave ELG1 repair inh inconclusive, MCF10A rereplic inconclusive, KB-3-1 cytotox inactive, KB-V1 MDR tox inactive and SW480 rereplic 13µM*.
`O=c1c(Cl)c(Cl)cnn1Cc1ccccc1Cl` gave ELG1 repair inh 10µM*, MCF10A rereplic 5.8µM*, KB-3-1 cytotox inconclusive, KB-V1 MDR tox inactive and SW480 rereplic inconclusive.
Cc1cc(C)cc(NS(=O)(=O)c2ccc(NC(=S)NC(=O)c3cccs3)cc2)c1 was read as ELG1 repair inh -23%, MCF10A rereplic inconclusive, KB-3-1 cytotox 23µM*, KB-V1 MDR tox 2.9µM* and SW480 rereplic inconclusive.
COc1ccc(C(=O)COC(=O)CNC(=O)c2ccc(Cl)cc2Cl)c(OC)c1 was read as ELG1 repair inh -16%, MCF10A rereplic inconclusive, KB-3-1 cytotox inactive, KB-V1 MDR tox inconclusive and SW480 rereplic -18%.
Cc1nc(-c2ccc(Cl)cc2)sc1C1(C)CC(c2ccc(F)cc2)=NO1 (stereo not given) was read as ELG1 repair inh inconclusive, MCF10A rereplic 10µM*, KB-3-1 cytotox inactive, KB-V1 MDR tox inactive and SW480 rereplic -3%.
COc1ccccc1CN1COc2ccc3c(C)cc(=O)oc3c2C1 was read as KB-3-1 cytotox inactive and KB-V1 MDR tox inconclusive.
For Cc1cccc(OCCNc2cc(N3CCOCC3)ccc2[N+](=O)[O-])c1 the results were ELG1 repair inh 5%, MCF10A rereplic -6%, KB-3-1 cytotox inactive, KB-V1 MDR tox inactive and SW480 rereplic -7%.
`Cc1cccc(NC(=S)N2CCn3cccc3C2c2cccnc2)c1` (stereo not given) gave ELG1 repair inh -11%, MCF10A rereplic -1%, KB-3-1 cytotox inactive, KB-V1 MDR tox 16µM* and SW480 rereplic -6%.
`CCOc1ccc(CC(=O)Nc2c(C(=O)c3ccc(Cl)cc3)oc3ccccc23)cc1OCC` gave KB-3-1 cytotox inactive and KB-V1 MDR tox inactive.
For CC1=C(C(=O)N2CCOCC2)CC(CC(=O)NCc2ccco2)C(=O)N1Cc1ccc(C(C)(C)C)cc1 (stereo not given) the results were KB-3-1 cytotox inactive and KB-V1 MDR tox inactive.
Screening Cc1cc(C(=O)N/N=C2\CC(=O)CC(C)(C)C2)c(C)n1-c1ccccc1 returned ELG1 repair inh -8%, MCF10A rereplic 21µM*, KB-3-1 cytotox inactive, KB-V1 MDR tox inconclusive and SW480 rereplic 7%.
Screening CCOc1ccc2nc(N(CCN(CC)CC)C(=O)/C=C/c3cccs3)sc2c1 returned ELG1 repair inh -12%, MCF10A rereplic inconclusive, KB-3-1 cytotox inactive, KB-V1 MDR tox inactive and SW480 rereplic 29µM*.
O=C1[C@H](Oc2ccccc2)[C@@H](c2ccccc2)N1c1ccncc1 was read as ELG1 repair inh 11%, MCF10A rereplic inconclusive, KB-3-1 cytotox inactive, KB-V1 MDR tox inactive and SW480 rereplic inconclusive.
Screening CC(C)(C)OC(=O)NCCCCCNC(=O)c1ncn2c1c(=O)[nH]c1ccccc12 returned KB-3-1 cytotox inconclusive and KB-V1 MDR tox inactive.
Screening COc1ccc([C@H]2CC(=O)C=C(c3cccc(Br)c3)C2)cc1OC returned ELG1 repair inh 18µM*, MCF10A rereplic 6%, KB-3-1 cytotox inconclusive, KB-V1 MDR tox inactive and SW480 rereplic 2%.
For Cn1c(=O)cc(SCC(=O)NCc2ccc(F)cc2)c2ccc(Cl)cc21 the results were KB-3-1 cytotox inactive and KB-V1 MDR tox inactive.
CC(=O)N1CCN(c2ccc(NCc3ccc(Br)o3)cc2)CC1 was read as ELG1 repair inh 1%, MCF10A rereplic -3%, KB-3-1 cytotox inactive, KB-V1 MDR tox inactive and SW480 rereplic -1%.
Screening Cc1cc(C)n2nc(SCc3nnc(SCc4ccccc4C)s3)nc2n1 returned ELG1 repair inh inconclusive, MCF10A rereplic -7%, KB-3-1 cytotox inactive, KB-V1 MDR tox 21µM* and SW480 rereplic -20%.
For COc1ccc(Oc2nc(-c3ccccn3)nc3ccccc23)cc1 the results were ELG1 repair inh 9.2µM*, MCF10A rereplic 2%, KB-3-1 cytotox inconclusive, KB-V1 MDR tox inconclusive and SW480 rereplic inconclusive.
`O=c1cc(-c2ccc(Cl)cc2)[nH]c2ccccc12` gave ELG1 repair inh 8%, MCF10A rereplic 15µM*, KB-3-1 cytotox inconclusive, KB-V1 MDR tox inactive and SW480 rereplic inconclusive.
Screening Cc1cc(C)cc(Cn2cc(CN3CC(N4CCCCC4)CS3(=O)=O)nn2)c1 (stereo not given) returned KB-3-1 cytotox inactive and KB-V1 MDR tox inactive.
CCN(C(=O)COC(=O)c1cccc(S(=O)(=O)N(C)C)c1)c1c(N)n(Cc2ccccc2)c(=O)[nH]c1=O was read as MCF10A rereplic -8%, KB-3-1 cytotox inactive, KB-V1 MDR tox inactive and SW480 rereplic -4%.
NC(=O)CSc1oc(-c2cccs2)nc1S(=O)(=O)c1ccc(Br)cc1 was read as KB-3-1 cytotox inactive and KB-V1 MDR tox inactive.
